Each structure is given as a SMILES string. Values joined by “and” are separate entries in the source; they are usually repeats but may differ in a detail not shown here. Identical values can stand only once. Out of some 350,000 compounds screened, about 6,000 (1.7%) were called active. Not shown: some 5% with an inconclusive outcome. Rule as the data show it: active = CPE inhibition above about 20% (passing the limit was not always enough); inconclusive = no clear call, values can overlap the other calls; tested in BHK-21 cells. For the sample, actives were picked, then their nearest neighbours and some compounds at random. More than one record can exist for a structure, and the calls need not agree.

This experiment in a line: inhibitors of DENV2 cytopathic effect, primary screen, cell-based, plate reader, single concentration (AID 651640).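 Also: 0% = median of neutral control wells and 100% = median of positive control wells.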 The note with it: DENV2-infected cells, cytopathic effect rescue, at 9.99 µM, stronger effect = higher value.
In the case of `CC1(C)S[C@@H]2[C@H](NC(=O)COc3ccccc3)C(=O)N2C1C(=O)OCc1ccccc1` (stereo not given in full), the CPE inhibition is 9.26% (inactive).

With `COc1cccc(NC(=O)N(C)C[C@H]2Oc3cc(/C=C/c4ccccc4)ccc3S(=O)(=O)N([C@H](C)CO)C[C@@H]2C)c1`, the CPE inhibition is 1.83% (inactive).

On to `O=C(NCC[C@H]1CC[C@H](NC(=O)C2CC2)[C@@H](CO)O1)c1ccc(F)cc1`, for which the CPE inhibition was -6.48% (inactive). Next, `C[C@@H]1CN([C@H](C)CO)C(=O)c2cc(C#Cc3cccnc3)cnc2O[C@@H]1CN(C)Cc1ccc(F)cc1`: -0.76% (inactive). The same measure for `COc1ccc(-c2ccc(C3[C@@H]4CN(S(=O)(=O)c5cn(C)cn5)C[C@H]3N4)cc2)cc1` (stereo not given in full): 1.06% (inactive). The same measure for `O=C(O)/C=C/c1cn(-c2ccccc2)nc1-c1cccs1`: 21.7% (active); for `CCC(=O)N1CCCCN2[C@H](CO)[C@@H](c3ccc(-c4cccnc4)cc3)[C@H]2C1`: -0.425% (inactive). On to `O=C(NCc1ccccc1)C1=C[C@H](C2CC2)C[C@H](OCc2ccc(CO)cc2)O1`, for which the CPE inhibition is -16.3% (inactive) and 0.479% (inactive). For the compound `Cc1noc(C)c1NC(=O)N(C)C[C@@H]1Oc2cc(Br)ccc2S(=O)(=O)N([C@@H](C)CO)C[C@H]1C`, the CPE inhibition is 21.5% (active) and 2.3% (inactive). Consider `O=C(NC1Cc2ccccc2C1)[C@H]1[C@H](CO)[C@H]2Cn3c(ccc(C4=CCCCC4)c3=O)[C@H]2N1CC1CC1`, for which the CPE inhibition is 39.5% (active). Next, `O=C(C[C@@H]1CC[C@@H](NS(=O)(=O)c2ccccc2)[C@H](CO)O1)NCc1ccc(Cl)c(Cl)c1`: 3.78% (inactive); `COc1ccccc1NC(=O)N1CC(=O)N2[C@H](CO)[C@H](c3ccc(C#Cc4ccccc4)cc3)[C@H]2C1`: 8.69% (inactive); `COc1ccc(NC(=O)c2cn(-c3ccccc3)nc2SC)cc1`: 30.9% (active). On to `CC(C)NC(=O)N(C)C[C@@H]1Oc2c(NC(=O)c3cnccn3)cccc2C(=O)N([C@@H](C)CO)C[C@@H]1C`, for which the CPE inhibition is -11.9% (inactive). In the case of `CO[C@@H]1CN(C)C(=O)c2ccc(NS(=O)(=O)c3ccc(Cl)cc3)cc2OC[C@H](C)N(C(=O)NC(C)C)C[C@H]1C`, the CPE inhibition was 9.25% (inactive). The same measure for `CO[C@H]1CN(C)C(=O)c2ccc(NC(C)=O)cc2OC[C@@H](C)N(C(=O)c2ccccn2)C[C@@H]1C`: -11.8% (inactive); for `Cc1ccc(S(=O)(=O)N[C@H]2CC[C@@H](CC(=O)NCc3ccc(Cl)c(Cl)c3)O[C@H]2CO)cc1`: -6.75% (inactive); for `CN(C)C(=O)c1ccc(-c2ccc([C@@H]3[C@@H](CO)N4CCCCN(Cc5cncnc5)C[C@@H]34)cc2)cc1`: 5.96% (inactive). The same measure for `CC(=O)Nc1cccc(-c2ccnc3c2CC(C)(C(=O)NCc2ccco2)O3)c1` (stereo not given): 32.1% (active); for `C[C@@H]1CCCCO[C@@H](CN(C)C(=O)NC2CCCCC2)[C@@H](C)CN([C@@H](C)CO)C(=O)c2cc(NC(=O)C3CCCCC3)ccc2O1`: -1.85% (inactive). The same measure for `CO[C@@H]1CN(C)C(=O)c2ccc(NC(=O)C3CC3)cc2OC[C@H](C)N(C(C)=O)C[C@H]1C`: 7.67% (inactive). As to `C[C@@H]1CCCCO[C@@H](CN(C)S(=O)(=O)c2cccs2)[C@@H](C)CN([C@@H](C)CO)C(=O)c2cc(NS(=O)(=O)c3ccc(F)cc3)ccc2O1`, the CPE inhibition was -8.5% (inactive). On to `C[C@@H]1CN([C@@H](C)CO)C(=O)Cc2cc(NC(=O)CCN3CCOCC3)ccc2O[C@@H]1CN(C)CC1CC1`, for which the CPE inhibition was -11.7% (inactive). The same measure for `CS(=O)(=O)N1CC2(C1)[C@H](c1ccccc1)[C@@H](CO)N2C(=O)c1ccccc1`: 0.143% (inactive). Next, `C[C@@H]1CCCCO[C@H](CN(C)CC2CC2)[C@@H](C)CN([C@H](C)CO)C(=O)c2cc(NC(=O)Cc3ccccc3)ccc2O1`: 13.5% (inactive); `CC(C)NC(=O)N1C[C@@H]2[C@H](c3ccccc31)[C@@H](CO)N2Cc1ccc(Cl)cc1`: 47.3% (active); `O=S(=O)(Cc1ccccc1)N1CCCCN2[C@@H](CO)[C@@H](c3ccc(-c4ccc(F)cc4)cc3)[C@@H]2C1`: -23% (inactive).

`CC(C)(C)OC(=O)C[C@@H]1C/C=C\C[C@H](CC(=O)N[C@@H](CO)Cc2ccccc2)C(=O)N[C@H](Cc2ccccc2)COC1=O`: the CPE inhibition was 21.2% (active). As for `O=C(c1ccccc1F)N1C[C@@H]2[C@H](c3ccccc31)[C@H](CO)N2C(=O)C1CCCC1`, the CPE inhibition is -9.77% (inactive). In the case of `C[C@H](CO)N1C[C@H](C)[C@H](CN(C)C)Oc2ncc(C#Cc3ccc(F)cc3)cc2C1=O`, the CPE inhibition was -5.08% (inactive) and 2.36% (inactive).

Turning to `CC(C)CC#Cc1ccc([C@H]2[C@H]3CN(C(=O)CN4CCOCC4)CC(=O)N3[C@H]2CO)cc1`, the CPE inhibition is -1.35% (inactive).

On to `CO[C@H]1CN(C)C(=O)c2ccc(NS(C)(=O)=O)cc2OC[C@H](C)N(C(=O)C2CCC2)C[C@H]1C`, for which the CPE inhibition was -2.45% (inactive).

`COc1cccc(S(=O)(=O)N(C)C[C@@H]2Oc3ncc(-c4cccc(C(=O)N(C)C)c4)cc3C(=O)N([C@H](C)CO)C[C@@H]2C)c1`: the CPE inhibition is 9.65% (inactive).

Turning to `CO[C@@H](CN(C)C(=O)c1cnccn1)[C@H](C)CN([C@H](C)CO)S(=O)(=O)c1ccc(C)cc1`, the CPE inhibition is -0.652% (inactive). Regarding `Cc1ccc(S(=O)(=O)Nc2cccc3c2O[C@H](CN(C)CC2CCCCC2)[C@H](C)CN([C@H](C)CO)C3=O)cc1`, the CPE inhibition was -0.201% (inactive). Consider `O=C(CCC(=O)c1ccccc1)NCc1cccc(C(F)(F)F)c1`, for which the CPE inhibition was -5.25% (inactive). `CC(C)c1nc(CNC(=O)CC2C(=O)NCCN2Cc2cccc(F)c2F)cs1` (stereo not given): the CPE inhibition is -4.34% (inactive). For the compound `COc1ccc(NC(=O)Nc2ccc3c(c2)C(=O)N([C@@H](C)CO)C[C@@H](C)[C@@H](CN(C)C(=O)CCCN(C)C)OCCCC[C@@H](C)O3)cc1`, the CPE inhibition was -1% (inactive).

Take `C[C@@H]1CN([C@H](C)CO)S(=O)(=O)c2ccc(C#C[C@@H](C)O)cc2O[C@H]1CN(C)C(=O)C1CCCCC1`: the CPE inhibition was -8.28% (inactive). Next, `CO[C@@H]1CN(C)C(=O)c2ccc(NS(C)(=O)=O)cc2OC[C@@H](C)N(C(=O)CC2CC2)C[C@@H]1C`: -2.7% (inactive); `Cc1ccc(S(=O)(=O)N2C[C@@H](O)COC[C@@H]3O[C@@H](CC(=O)N[C@H]4CCN(Cc5ccccc5)C4)CC[C@H]32)cc1`: -6.36% (inactive). Next, `CN(C)CC(=O)N[C@H]1CC[C@H](CCNC(=O)C2CCCCC2)O[C@H]1CO`: -1.04% (inactive). The same measure for `Cc1noc(C)c1S(=O)(=O)N(C)C[C@@H]1OCCCC[C@@H](C)Oc2ccc(NC(=O)Nc3ccccc3)cc2C(=O)N([C@H](C)CO)C[C@@H]1C`: 3.34% (inactive); for `Cc1cc(C(=O)O)ccc1[N+](=O)[O-]`: -17.9% (inactive); for `CC=Cc1ccc2n(c1=O)C[C@H]1[C@H](CO)[C@@H](C(=O)N3CCCCC3)N(Cc3ccccn3)[C@@H]21` (mixture of isomers): 14.3% (inactive). `COc1cccc(NC(=O)CN(C)C(=O)CSC(=S)N2CCCC2)c1`: the CPE inhibition was 31.4% (active). Next, `CCCC#Cc1ccc([C@@H]2[C@@H](CO)N3C(=O)CN(C(=O)c4ccncc4)C[C@@H]23)cc1`: 0.156% (inactive). The same measure for `C[C@H]1CCCCO[C@@H](CN(C)Cc2ccc(C(F)(F)F)cc2)[C@@H](C)CN([C@@H](C)CO)C(=O)c2cc(NC(=O)Nc3ccccc3)ccc2O1`: -2.84% (inactive). Next, `C/C=C/c1ccc([C@@H]2[C@H](CO)N(CC3CCCC3)C23CN(C(=O)CC)C3)cc1`: 2.47% (inactive); `C[C@H](CO)N1C[C@H](C)[C@@H](CN(C)S(=O)(=O)c2cccs2)OCc2ccccc2-c2ccccc2C1=O`: 0.48% (inactive). For the compound `C[C@H]1CN([C@@H](C)CO)C(=O)Cc2cc(NC(=O)C3CC3)ccc2O[C@@H]1CN(C)S(=O)(=O)c1cccs1`, the CPE inhibition was 0.692% (inactive). Turning to `Cc1ccc(S(=O)(=O)N(C)C[C@H]2OCCCC[C@@H](C)Oc3ccc(NS(C)(=O)=O)cc3C(=O)N([C@H](C)CO)C[C@@H]2C)cc1`, the CPE inhibition was 24.2% (active).

For `Cc1ccccc1S(=O)(=O)N1[C@H](C#N)[C@H](c2ccccc2)[C@@H]1CO`, the CPE inhibition is 119% (active). As for `C[C@@H]1CN([C@@H](C)CO)C(=O)c2cc(N(C)C)ccc2O[C@@H](C)CCCCO[C@@H]1CN(C)C(=O)CCC(F)(F)F`, the CPE inhibition is 5.58% (inactive). The same measure for `O=C([C@H]1[C@H](CO)[C@H]2Cn3c(ccc(C4=CCCC4)c3=O)[C@@H]1N2C(=O)c1ccncc1)N1CCCCC1`: -10.6% (inactive). The same measure for `CC(C)NC(=O)N(C)C[C@H]1OCCCC[C@H](C)Oc2ccc(NS(=O)(=O)c3cccs3)cc2C(=O)N([C@H](C)CO)C[C@@H]1C`: -5.44% (inactive); for `C[C@@H]1CN([C@@H](C)CO)C(=O)c2cccc(N(C)C)c2O[C@@H]1CN(C)S(C)(=O)=O`: 1.61% (inactive); for `COc1ccc(NC(=O)N(C)C[C@@H]2OCCCC[C@@H](C)Oc3ccc(NS(=O)(=O)c4ccc(Cl)cc4)cc3C(=O)N([C@H](C)CO)C[C@H]2C)cc1`: 37.6% (active).

With `Cc1nccn1-c1ccc(NC(=O)[C@H]2O[C@@H](n3ccc(=O)[nH]c3=O)[C@H](O)[C@@H]2O)cc1`, the CPE inhibition was 1.75% (inactive).

As for `O=C(CN1CCc2cc3c(cc2C1)OCCCO3)Nc1ccccc1`, the CPE inhibition was 28.1% (active). Next, `COc1ccc2c3c([nH]c2c1)[C@H](CO)N(C(=O)NC1CCCC1)CC31CN(C(=O)Nc2cccc(F)c2)C1`: 9.59% (inactive); `O=S(=O)(c1ccc(F)cc1)N1CCCCN2[C@H](C1)[C@H](c1ccc(C3=CCCCC3)cc1)[C@@H]2CO`: -4.44% (inactive); `O=C(C[C@@H]1C=C[C@@H](NC(=O)Nc2cccc(F)c2)[C@H](CO)O1)NCC1CCCCC1`: 8.16% (inactive).

For `CN1C(=O)c2cc(NC(=O)Nc3ccccc3Cl)ccc2OC[C@H]2O[C@H](CC(=O)NCCCN3CCOCC3)CC[C@H]21`, the CPE inhibition is -4.69% (inactive). For `C[C@@H]1CN([C@H](C)CO)C(=O)c2cc(C#Cc3ccccn3)cnc2O[C@H]1CN(C)CC1CCOCC1`, the CPE inhibition is -1.46% (inactive).

Source of the values: PubChem BioAssay AID651640 (Broad Institute, 2012).
